Test results published in PubChem BioAssay AID1159580 (chemical genetic matrix, 2015).
The campaign covered roughly 5,500 compounds. About 2,000 (36%) were called active. Not shown: some 18% with an inconclusive outcome. No stated cut-off is given here; in the data, active means normalized growth mostly below about 0.91 (no sharp cut-off); inconclusive means no clear call, values can overlap the other calls; inactive means mostly above about 0.92. The list shows a part of the results.

Test: chemical genetic growth profiling, strain panel (AID 1159580);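 further: tested at 20 µM; growth read once vehicle control cultures reached saturation at 30 °C; 1 = growth at the plate median or of vehicle wells; lower values mean less growth of the strain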
Settings: S. cerevisiae deletion strains, growth OD

Measured: normalized growth

O=c1ccc2cc(OC3OC(CO)C(O)C(O)C3O)c(O)cc2o1 (stereo not drawn)
inactive: locus YAL021C, strain ccr4, hits give low values 0.959 | locus YAL026C, strain drs2, hits give low values 1 | locus YAL030W, strain snc1, hits give low values 0.986 | locus YBL061C, strain skt5, hits give low values 1 | locus YBR009C, strain hhf1, hits give low values 0.995 | locus YBR023C, strain chs3, hits give low values 0.992 | locus YBR171W, strain sec66, hits give low values 1 | locus YBR231C, strain swc5, hits give low values 1.03 | locus YBR279W, strain paf1, hits give low values 0.998 | locus YCL011C, strain gbp2, hits give low values 0.974 | locus YCL016C, strain dcc1, hits give low values 0.979 | locus YCL069W, strain vba3, hits give low values 0.983 | locus YCR088W, strain abp1, hits give low values 0.985 | locus YDL005C, strain med2, hits give low values 0.989 | locus YDL040C, strain nat1, hits give low values 0.991 | locus YDR001C, strain nth1, hits give low values 0.972 | locus YDR069C, strain doa4, hits give low values 0.998 | locus YDR137W, strain rgp1, hits give low values 0.976 | locus YDR159W, strain sac3, hits give low values 1.06 | locus YDR195W, strain ref2 0.973 | locus YDR297W, strain sur2, hits give low values 0.995 | locus YDR334W, strain swr1, hits give low values 0.991 | locus YDR335W, strain msn5, hits give low values 0.991 | locus YDR392W, strain spt3, hits give low values 0.927 | locus YEL003W, strain gim4, hits give low values 1 | locus YEL037C, strain rad23, hits give low values 0.986 | locus YEL061C, strain CIN8 (second series), hits give low values 0.984 | locus YER015W, strain faa2, hits give low values 1 | locus YER016W, strain bim1, hits give low values 0.993 | locus YER111C, strain swi4, hits give low values 1.01 | locus YER155C, strain BEM2 (second series), hits give low values 1.07 | locus YFR010W, strain ubp6, hits give low values 0.997 | locus YGL167C, strain pmr1, hits give low values 0.989 | locus YGL173C, strain kem1, hits give low values 0.998 | locus YGL227W, strain vid30, hits give low values 0.989 | locus YGL240W, strain doc1, hits give low values 1.04 | locus YGL253W, strain hxk2, hits give low values 0.996 | locus YHR013C, strain ard1, hits give low values 0.992 | locus YHR027C, strain rpn1, hits give low values 0.977 | locus YHR030C, strain SLT2, hits give low values 0.985 | locus YHR079C, strain IRE1, hits give low values 0.969 | locus YHR142W, strain chs7, hits give low values 0.959 | locus YJL092W, strain hpr5, hits give low values 0.981 | locus YJL095W, strain BCK1 (second series), hits give low values 0.995 | locus YJL095W, strain BCK1, hits give low values 0.968 | locus YJL115W, strain asf1, hits give low values 0.973 | locus YJL129C, strain trk1, hits give low values 1 | locus YJL154C, strain vps35, hits give low values 0.981 | locus YJL164C, strain tpk1, hits give low values 0.947 | locus YJL166W, strain qcr8, hits give low values 1 | locus YJR066W, strain TOR1, hits give low values 0.919 | locus YKL160W, strain elf1, hits give low values 0.966 | locus YKR026C, strain gcn3, hits give low values 1 | locus YKR091W, strain srl3, hits give low values 0.989 | locus YLL001W, strain dnm1, hits give low values 0.993 | locus YLL026W, hits give low values 0.988 | locus YLL041C, strain sdh2, hits give low values 0.983 | locus YLR027C, strain aat2, hits give low values 1.01 | locus YLR113W, strain HOG1, hits give low values 0.973 | locus YLR221C, strain rsa3, hits give low values 1.04 | locus YLR258W, strain gsy2, hits give low values 0.972 | locus YLR262C, strain YPT6 (second series), hits give low values 0.98 | locus YLR320W, strain mms22, hits give low values 1.04 | locus YLR342W, strain FKS1, hits give low values 0.995 | locus YLR357W, strain rsc2, hits give low values 1 | locus YLR370C, strain arc18, hits give low values 1.02 | locus YLR384C, strain iki3, hits give low values 1.01 | locus YML120C, strain ndi1, hits give low values 0.988 | locus YMR058W, strain fet3, hits give low values 1 | locus YMR125W, strain sto1, hits give low values 0.92 | locus YMR129W, hits give low values 0.993 | locus YMR205C, strain PFK2, hits give low values 0.969 | locus YMR231W, strain pep5, hits give low values 1 | locus YNL071W, strain lat1, hits give low values 0.988 | locus YNL183C, strain NPR1, hits give low values 0.897 | locus YNL209W, strain ssb2, hits give low values 0.99 | locus YNL248C, strain rpa49, hits give low values 1.04 | locus YNL322C, strain KRE1 (second series), hits give low values 1.01 | locus YNR049C, strain mso1, hits give low values 0.982 | locus YOR001W, strain rrp6, hits give low values 1.02 | locus YOR070C, strain gyp1, hits give low values 0.998 | locus YOR080W, strain dia2, hits give low values 1.01 | locus YOR083W, strain WHI5, hits give low values 0.964 | locus YOR106W, strain vam3, hits give low values 0.939 | locus YOR231W, strain MKK1, hits give low values 0.973 | locus YOR265W, strain rbl2, hits give low values 1 | locus YOR270C, strain vph1, hits give low values 1.03 | locus YOR290C, strain snf2, hits give low values 0.919 | locus YPL051W, strain arl3, hits give low values 1.02 | locus YPL078C, strain atp4, hits give low values 0.935 | locus YPL106C, strain sse1, hits give low values 1.01 | locus YPL240C, strain hsp82, hits give low values 0.998 | locus YPL256C, strain CLN2, hits give low values 0.956
